Among the test systems are SK-MEL-2 melanoma; EKVX NSCLC; SN12C renal; UO-31 renal; TK-10 renal; ACHN renal; CAKI-1 renal; A498 renal; CCRF-CEM leukemia; MOLT-4 leukemia; SR leukemia; OVCAR-8 ovarian; OVCAR-5 ovarian; OVCAR-4 ovarian; SK-OV-3 ovarian; IGROV1 ovarian; OVCAR-3 ovarian; HS 578T breast; NCI/ADR-RES ovarian.
Assay in all cases: NCI-60 one-dose screen, 48 h (100 = growth as untreated, 0 = no growth, -100 = all killed)
Conditions in all cases: 10 µM unless noted

Experimental findings from PubChem BioAssay (NCI) are described below.

The panel holds about 83,000 compounds, 20% with a hit somewhere; the sample as a whole holds those more often.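 48-hour exposure, single concentration, 96-well plates; percent growth endpoint where 0 means no net growth. Active: below 10.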 A number with no mark means an inactive call. Activity calls are given as the source filed them.

With `O=C(O/C(=C/c1ccccc1)C(F)(F)F)c1ccccc1`, the growth is 103% in the assay on SK-MEL-2 melanoma; 103% in the assay with EKVX NSCLC; 99.3% in the assay with SN12C renal; 102% in the assay with UO-31 renal; 103% in the assay on TK-10 renal; 110% with ACHN renal. The growth with CAKI-1 renal was 99%; in the assay on A498 renal, 88.7%; in the assay on CCRF-CEM leukemia, 106%; with MOLT-4 leukemia it was 7.51% (active); in the assay on SR leukemia it was 69.6%; in the assay on OVCAR-8 ovarian, 101%. Further, the growth was 101% in the assay with OVCAR-5 ovarian; 103% with OVCAR-4 ovarian; 111% in the assay on SK-OV-3 ovarian; 120% in the assay on IGROV1 ovarian; 103% in the assay with OVCAR-3 ovarian; 116% in the assay on HS 578T breast. The growth in the assay on NCI/ADR-RES ovarian is 103%.
Turning to `O=c1c2cc(Br)cc(Br)c2nc(-c2ccc(Cl)cc2)n1/N=C\c1ccccc1F`, the growth in the assay on SK-MEL-2 melanoma was 78.4%; in the assay on EKVX NSCLC, 63.7%; in the assay with SN12C renal, 58.2%; in the assay with UO-31 renal, 21.6%; with TK-10 renal it was 33.1%; in the assay with ACHN renal it was 26.4%. In addition, the growth with CAKI-1 renal is 27%; in the assay with A498 renal, 85.6%; in the assay on CCRF-CEM leukemia, 71.7%; in the assay on MOLT-4 leukemia, 74%; with SR leukemia it was 81%; in the assay on OVCAR-8 ovarian it was 47%. Further, the growth in the assay with OVCAR-5 ovarian was 64.8%; with OVCAR-4 ovarian, -9.05% (active); with SK-OV-3 ovarian, 49.6%; in the assay with IGROV1 ovarian, 39.1%; with OVCAR-3 ovarian, 56.4%; in the assay with HS 578T breast, 60.8%. For the same molecule, the growth in the assay with NCI/ADR-RES ovarian was 53.7%.
With `O=C(NCCN1CCCCC1)n1cc(-c2ccncc2)c(-c2ccc(Cl)c(O)c2)n1`, the growth with SK-MEL-2 melanoma was 60.8%; in the assay with EKVX NSCLC, 114%; with SN12C renal, 81.6%; with UO-31 renal, 55.4%; with TK-10 renal, 79.4%; in the assay on ACHN renal, 57.4%. The growth with CAKI-1 renal is 109%; in the assay on A498 renal it was 114%; in the assay with CCRF-CEM leukemia it was 87%; in the assay on MOLT-4 leukemia, 88.2%; in the assay on SR leukemia it was 70.9%; in the assay with OVCAR-8 ovarian, 89.1%. Besides, the growth was 96.5% in the assay on OVCAR-5 ovarian; 122% in the assay with OVCAR-4 ovarian; 71.5% in the assay with SK-OV-3 ovarian; 74% in the assay with IGROV1 ovarian; 113% with OVCAR-3 ovarian; 92.5% with HS 578T breast. The growth in the assay with NCI/ADR-RES ovarian is 95.6%.
`CC(C)c1nc2ccccc2n1CC(=O)N/N=C/c1cccc(O)c1`: the growth was 107% with SK-MEL-2 melanoma; 105% in the assay on EKVX NSCLC; 94.1% with SN12C renal; 80.2% with UO-31 renal; 93.5% in the assay with TK-10 renal; 95.7% in the assay on ACHN renal. Besides, the growth in the assay with CAKI-1 renal was 101%; in the assay on A498 renal, 88%; in the assay with CCRF-CEM leukemia, 94.9%; with MOLT-4 leukemia it was 91.9%; with SR leukemia, 89.7%; in the assay on OVCAR-8 ovarian, 92.6%. Moreover, the growth was 108% with OVCAR-5 ovarian; 104% in the assay on OVCAR-4 ovarian; 93.2% in the assay on SK-OV-3 ovarian; 118% in the assay with IGROV1 ovarian; 98.3% in the assay with HS 578T breast; 109% with NCI/ADR-RES ovarian.
Turning to `CN1C(=O)C(C2=NNC(c3ccccc3C(=O)O)C2)C(=O)N(C)C1=O` (stereo unspecified), the growth was 98.9% with SK-MEL-2 melanoma; 102% with EKVX NSCLC; 97.2% in the assay on SN12C renal; 86.5% with UO-31 renal; 96.9% with TK-10 renal; 106% with ACHN renal. The growth was 86.6% with CAKI-1 renal; 90.8% in the assay with A498 renal; 96% with CCRF-CEM leukemia; 93.8% with MOLT-4 leukemia; 101% in the assay with SR leukemia; 103% in the assay with OVCAR-8 ovarian. Moreover, the growth in the assay with OVCAR-4 ovarian is 99%; in the assay on SK-OV-3 ovarian it was 90.9%; with IGROV1 ovarian, 106%; in the assay with OVCAR-3 ovarian, 110%; in the assay on HS 578T breast, 93.6%.
Regarding `CCOC(=O)C1C(=O)C=C(c2ccccc2)CC1c1sc(N(C)Cc2ccccc2)nc1Cl` (stereo unspecified), the growth is 84.4% in the assay on SK-MEL-2 melanoma; 87.9% in the assay on EKVX NSCLC; 94.3% in the assay on SN12C renal; 76.1% with UO-31 renal; 107% with TK-10 renal; 95.3% with ACHN renal. In addition, the growth in the assay with CAKI-1 renal is 68.7%; in the assay with A498 renal, 107%; with CCRF-CEM leukemia, 84%; in the assay on MOLT-4 leukemia, 71.1%; in the assay with SR leukemia, 81.4%; in the assay with OVCAR-8 ovarian it was 89.2%. Further, the growth in the assay on OVCAR-5 ovarian is 107%; in the assay with SK-OV-3 ovarian it was 87.4%; in the assay on IGROV1 ovarian, 110%; in the assay on OVCAR-3 ovarian, 102%; with HS 578T breast, 76.2%; with NCI/ADR-RES ovarian, 94.6%.
Consider `CN1C(=O)N(C)C2C1NN=c1s/c(=C\c3ccc(Br)cc3)c(=O)n12` (stereo unspecified), for which the growth with SK-MEL-2 melanoma is 52.7%; in the assay on EKVX NSCLC, 50%; in the assay with SN12C renal, 50.2%; in the assay on UO-31 renal, 53.4%; in the assay with TK-10 renal, 60.4%; in the assay on ACHN renal, 43.2%. Moreover, the growth with CAKI-1 renal is 38.6%; in the assay on A498 renal, 20.2%; in the assay with CCRF-CEM leukemia it was 10.3%; in the assay with MOLT-4 leukemia it was 40.3%; in the assay with SR leukemia, 13.5%; with OVCAR-8 ovarian, 33.7%. Besides, the growth in the assay on OVCAR-5 ovarian was 56.8%; with SK-OV-3 ovarian, 29.5%; in the assay on IGROV1 ovarian, 48.1%; in the assay on OVCAR-3 ovarian, 0.921% (active); in the assay with HS 578T breast, 11.6%; in the assay with NCI/ADR-RES ovarian, 17%.
For `CCCCOc1nc2ccc(C)cc2cc1/C=C/C(=O)/C=C(O)/C=C/c1cc2cc(C)ccc2nc1OCCCC`, the growth in the assay with SK-MEL-2 melanoma was 103%; in the assay with EKVX NSCLC, 102%; with SN12C renal, 111%; with UO-31 renal it was 97.7%; in the assay with TK-10 renal, 102%; in the assay with ACHN renal it was 102%. Besides, the growth was 98.1% in the assay on CAKI-1 renal; 116% in the assay with A498 renal; 97.6% in the assay on CCRF-CEM leukemia; 98.8% with MOLT-4 leukemia; 95.9% in the assay with SR leukemia; 100% with OVCAR-8 ovarian. In addition, the growth was 102% with OVCAR-5 ovarian; 116% with OVCAR-4 ovarian; 89.9% in the assay with SK-OV-3 ovarian; 109% in the assay on IGROV1 ovarian; 113% in the assay with OVCAR-3 ovarian; 100% in the assay with HS 578T breast. In addition, in the assay on NCI/ADR-RES ovarian, the growth was 96.8%.
Consider `Cc1cc(N)cc(C)c1-c1c(Br)cc(N)cc1Br`, for which the growth in the assay on SK-MEL-2 melanoma was 26.6%; in the assay on EKVX NSCLC, 51.8%; with SN12C renal, 47.9%; in the assay with UO-31 renal, 36.1%; in the assay on TK-10 renal, 22.3%; in the assay with ACHN renal it was 56.2%. The growth in the assay on CAKI-1 renal is 35%; with A498 renal, 27.9%; with CCRF-CEM leukemia, 8.42% (active); in the assay with MOLT-4 leukemia it was 35.1%; with SR leukemia it was 9.99% (active); in the assay on OVCAR-8 ovarian, 31%. Further, the growth in the assay on OVCAR-5 ovarian was 45.9%; in the assay with OVCAR-4 ovarian it was 61.9%; in the assay with SK-OV-3 ovarian, 6.33% (active); in the assay with IGROV1 ovarian it was 21%; in the assay on OVCAR-3 ovarian it was 1.61% (active); in the assay on HS 578T breast, 34.1%. Also, in the assay on NCI/ADR-RES ovarian, the growth was -1.83% (active).
